Compound activity (PubChem BioAssay)
Hits are enriched below; roughly 20% of the tested compounds scored in any of these assays.
Pf growth 48h = inhibits P. falciparum growth in the first generation, 48 h; P. falciparum luciferase growth in erythrocytes, 48 h; Potency, µM (titrated, usually from 28.7 µM), for the others: top-dose activity change, negative = inhibition, usual class: inhibitors; 5.9% of 310,000 active; further: potency means the concentration at half of the fitted maximal effect; on the % scale 0 is the no-effect control and ±100 the full control effect
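A one-generation exposure of luciferase-tagged malaria parasites in RPMI 1640/Albumax erythrocyte culture, 37 C and 5% CO2. Inhibition is inferred from decreased luminescence after adding detection reagent.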
HCMV antiviral = blocks human cytomegalovirus replication | AID 1259415 | activity change, negative = inhibition, % at 57.5 µM | 4.5% of 410,000 active | HFF cells, HCMV-luciferase reporter, 72 h; active compounds read low; in the data active means activity change below about -60%; inconclusive means no clear call, values can overlap the other calls; inactive means above about -39%; further: on the % scale 0 is the no-effect control and ±100 the full control effect
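Luciferase read-out from HCMV-luciferase-infected HFFs (MOI 1 PFU/cell) 72 h post infection at 37C; compounds added after 16 h cell attachment; activity normalized between buffer-only basal and Salinomycin (10uM) inhibitor controls.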
Shiga inhibitor = blocks Shiga toxin action in Vero cells. Vero cells, Shiga toxin protein synthesis inhibition reporter. inhibition, % at 38.7 µM. 9.2% of 290,000 active. AID 2315; in the data active means inhibition mostly above about 28%, no sharp cut-off; inactive means mostly below about 43%; further: 0% is about no effect
CHX counter = counter-screen hit for Shiga toxin inhibitors, cycloheximide | cell reporter, cycloheximide protein synthesis inhibition counterscreen | max response, % | 12% of 300,000 active | AID 2314; in the data active means max response mostly above about 13%, no sharp cut-off; inactive means mostly below about 14%; further: read at 38.3 µM for the half of the compounds with a filed dose; 0% is about no effect
Pf growth 96h = inhibits malaria parasite growth, 96 h | P. falciparum luciferase reporter growth, 96 h | Potency, µM (doses to about 28.7 µM), without a hit: at the top dose activity change, negative = inhibition, hits mostly inhibitors | 6.9% of 320,000 active; further: potency means the concentration at half of the fitted maximal effect; on the % scale 0 is the no-effect control and ±100 the full control effect
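Two-generation exposure (96 h) targets delayed-death phenotype. Reporter parasites carrying integrated firefly luciferase, in red cells at 2% hematocrit and 0.05% parasitemia final, kept at 37 C, 5% CO2; luminescence loss indicates inhibition.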
Numbers without * were called inactive; i = inactive; ? = inconclusive; . = no result shown; + = active, no number; ! = repeats disagree; [ ] = remark or other dose. Unless noted, the call rests on the fitted dose curve; in most records, active means well fitted inhibition curve with a large enough effect; inconclusive means small, poorly fitted or top-dose-only effect, or another doubt; inactive means no such curve, though single readings can be large or run the other way.

SMILES	Pf growth 48h	HCMV antiviral	Shiga inhibitor	CHX counter	Pf growth 96h
Cc1ccc2ncnc(Nc3cccc(C(=O)O)c3)c2c1	24.6%	-2.8	3.1	-1.3	?
Cn1c(=O)c2cc(NC(=S)NC3CCCCC3)ccc2n1Cc1cccc(C(F)(F)F)c1	.	-70.5*	.	.	.
COC(=O)c1ccc(-c2noc(CN3C[C@H]4CC[C@H]3C4)n2)cc1	92.1%	6.3	21.0	18.8*	?
O=C(Oc1ccc(-c2cnc3ccccc3n2)cc1)c1ccc(Cl)c([N+](=O)[O-])c1	212.1%	30.6	47.7*	36.8*	23.6%
CC(NC(=O)NC(=O)c1ccc(F)cc1)C1CC1 (centres undefined)	.	53.4	.	.	.
O=Cc1ccc(OC(=O)CCCCC(=O)Oc2ccc(C=O)cc2)cc1	?	6.3	-10.0	5.4	0.0033µM*
Cn1ccnc1C1CCCCN1Cc1nc(-c2ccc(Cl)cc2)no1 (centres undefined)	11.7µM*	-27.9	-14.2	0.5	?
COc1ccc(NC(=O)c2ccccc2SC)cc1	48.3%	-25.8	66.5*	54.0*	-20.7%
Cc1ccc2oc(C(=O)Nc3nnc(C)s3)c(C)c2c1	.	135.4	49.9	17.4*	186.8%
CCN(CC)c1ccc(C(=O)Nc2ccccc2)cc1[N+](=O)[O-]	63.0%	10.0	66.9*	37.1*	-19.8%
Cc1cc(C)c(Cc2c(C)nc3c(C(=O)NCc4ccco4)cnn3c2C)c(C)c1	.	-98.9*	3.3	-1.7	11.7µM*
COc1ccc(N2CCC(CNC(=S)Nc3cccc(OC)c3)C2)cc1 (centres undefined)	?	-18.1	-3.3	-2.4	-2.6%
CCn1cc(SCC(=O)NC2CCCC2)c2ccccc21	7.38µM*	?	11.2	4.9	?
CC1(Cc2ccc3c(c2)OCO3)C(=O)Nc2c(Cl)ccc(Cl)c21 (centres undefined)	.	-68.4*	.	.	.
CCN(C(=O)COC(=O)c1ccc(F)c(S(=O)(=O)N2CCOCC2)c1)C1CCS(=O)(=O)C1 (centres undefined)	11.5%	-32.8	-2.7	0.4	-1.2%
Cc1cccc(N(C)S(=O)(=O)c2c(C)noc2C)c1	8.4%	4.0	2.2	-2.6	9.28µM*
Cc1ccc(C)c(NC(=O)COC(=O)c2ccc(S(=O)(=O)N3CCCC3)cc2)c1	.	11.0	.	.	.
Cc1ccc(CNC(=O)c2ccc(N3CCCC3=O)cc2)cc1	25.8%	-18.4	54.1	19.6	18.5%
CCOC(=O)c1c(C)[nH]c(C)c1S(=O)(=O)N(C)Cc1ccco1	10.1%	-34.6	-9.0	-3.6	2.4%
CCN1CCN(C(=O)c2cn(CCOC)c(=O)c3c2c2ccccc2n3C)CC1	3.3%	10.4	13.0	3.8	?
CC(C)(C)C1c2[nH]c3ccccc3c2CCN1CCCn1cccn1 (centres undefined)	?	51.1	-4.4	-3.8	5.86µM*
O=C(O)CC/C(=C\c1ccc(N2CCOCC2)c([N+](=O)[O-])c1)c1nc2ccccc2s1	-4.1%	-13.4	20.8	10.9*	16.0%
C#Cc1ccc([C@H]2C=C(C(=O)OCC=C)O[C@@H](OCC)[C@@H]2CCCO)cc1	-20.9%	4.8	-5.7	-1.6	?
CCOc1ccc(/C=N/NC(=O)C(OC)c2ccccc2)cc1 (centres undefined)	?	-13.2	-12.4	0.7	9.28µM*
COc1ccc(Cl)cc1NC(=O)Nc1ccc(C(=O)N2CCCC2)cc1	-0.4%	55.3	54.7*	16.8*	55.8%
SMILES	Pf growth 48h	HCMV antiviral	Shiga inhibitor	CHX counter	Pf growth 96h
CN(C)CCNc1ncnc2c1sc1nc(-c3ccccc3)c3c(c12)CCCC3	?	-67.6*	-6.3	-4.1	1.5%
CCOc1ccc(NC(=S)N2CCCN(Cc3cc(C)ccc3C)C2)cc1	?	-32.0	-15.4	7.3	-3.0%
Cc1ccc(-c2noc(CN3CCCCC3)n2)cc1	.	96.8	91.1*	49.3*	165.9%
Cc1ccc(N2C(=O)c3ccccc3C2C(=O)c2cc(C)ccc2O)cc1 (centres undefined)	2.62µM*	?	+	39.8*	2.62µM*
Cc1ccc(C(=O)NCCn2c(C)cc3ccccc32)cc1C	.	-69.2*	.	.	.
Cc1cccc(NC(=O)c2cnc3ccccn3c2=O)c1	188.1%	208.0	21.9*	31.0*	11.7µM*
Cc1cc(C)c(OCC(=O)OCC(=O)NCC2CCCCC2)c(C)c1	-17.8%	-33.0	.	.	2.7%
Cc1cccc(NC(=O)c2cccc(N3CCCS3(=O)=O)c2)c1	.	39.5	.	.	.
CCC1CCCCN1C(=S)NC1CCCCC1 (centres undefined)	-13.5%	-11.7	15.1	-0.9	37.8%
COc1cc(CCC(=O)NNC(=O)c2ccc(C)cc2)cc(OC)c1OC	5.7%	-17.7	5.2	8.6	6.7%
COC(=O)CSc1nc(NC(C)C)nc(N(C)C)n1	-2.2%	49.4	13.6	11.9	5.4%
CN(C)c1ccc(-c2n[nH]c(=S)n2-c2ccccc2)cc1	1.7%[5.75 µM]	14.9	-3.2	7.5	?
CN(C)S(=O)(=O)c1ccc(C(=O)OCC(=O)Nc2sc3c(c2C#N)CCCCC3)cc1	38.9%	52.1	10.2	-4.3	31.5%
CC1(C(=O)NS(=O)(=O)C2CC2)CCCN(C(=O)c2ccc(F)c(Cl)c2)C1 (centres undefined)	.	25.4	.	.	.
COCCNC(=S)N(CCc1c(C)[nH]c2ccc(C)cc12)Cc1ccco1	?	12.9	-22.0	10.9	?
Cc1ccc(C(=O)N2CCCCC2)cc1S(=O)(=O)N1CCCCCC1	?	8.5	-8.7	10.6	8.28µM*
COc1ccc(C(=O)NCCSc2ccccc2)cc1OC	82.7%	99.8	64.1*	32.9*	32.1%[5.75 µM]
CC(C)N(Cc1ccccc1)S(=O)(=O)c1ccc(-c2cc(C(F)(F)F)on2)s1	.	-8.5	.	.	.
CCC(=O)N1CCN(c2ccc(NC(=O)c3ccco3)cc2Cl)CC1	?	99.5	38.2	14.7*	-1.4%
COC(=O)N=Nc1c(O)[nH]c2ccc(Br)cc12	46.5%	-22.6	5.1	-0.6	41.5%
COc1cc(Cl)c(C)cc1NC(=O)CNC(=O)Cn1cnc2ccccc2c1=O	30.9%	3.7	12.6	0.7	?
O=C(CSc1nc(-c2ccc(F)cc2)[nH]c1-c1ccccc1)NCC1CCCO1 (centres undefined)	.	-6.1	.	.	.
Cc1ccccc1NC(=O)CSc1nnc(-c2ccccn2)o1	153.8%	59.3	-3.6	-4.8	19.7%
O=C(Nc1nc2c(Cl)c(Cl)ccc2s1)C1CC1	14.8%	26.8	27.6*	25.2*	31.2%
Cc1ccc(Nc2nc(/N=C/NO)n[nH]2)cc1C	198.2%	40.3	65.4*	27.4*	i
CCOC(=O)c1cnc2c(C(F)(F)F)cccc2c1N1CCN(C)CC1	-24.7%	54.0	4.9	-1.4	-10.3%
O=C(NC(Cc1c[nH]c2ccccc12)C(=O)N/N=C/c1cccc2ccccc12)c1cccs1 (centres undefined)	?	-21.3	-6.9	1.4	-6.9%
COc1ccc(C(=O)Nc2ccc3nc(C)sc3c2)cc1OC	129.5%	14.8	84.0	31.0*	-0.1%
